# Source: PubChem BioAssay (EPA / NIEHS)
# Several values for one entry are separate records, joined by “and”; a condition that tells them apart may be missing. Equal entries are not always repeated. Where a structure was tested more than once in an assay, its records may differ in their call. Activity calls are given as the source filed them. How the source made its calls: active means hit-call score of the fitted dose curve at least 0.9, where 1 is the maximum; inactive means score below 0.9.
# Assay: ATG_FoxO_CIS: Attagene CIS-FACTORIAL HepG2 Assay for human Forkhead box O (FoxO) (AID 2282943)
# Conditions: HepG2 Attagene cis-reporter, FoxO element, mRNA; actives raise or lower the signal
# Experimental: ATG_CIS is a cell-based, multiplexed-readout assay that uses HepG2, a human liver cell line, with measurements taken at 24 hours after chemical dosing in a 24-well plate.ATG_FoxO_CIS is one of 52 assay component(s) measured or calculated from the ATG_CIS assay. It is designed to make measurements of mRNA induction, a form of inducible reporter, as detected with fluorescence intensity signals by Reverse transcription polymerase chain reaction (RT-PCR) and Capillary electrophoresis technology.Data from the assay component ATG_FoxO_CIS was analyzed into 1 assay endpoint. This assay endpoint, ATG_FoxO_CIS, was analyzed with bidirectional fitting relative to DMSO as the negative control and baseline of activity. Using a type of inducible reporter, measures of mRNA for gain or loss-of-signal activity can be used to understand the reporter gene at the transcription factor-level as they relate to the gene FOXO1 and FOXO3. Furthermore, this assay endpoint can be referred to as a primary readout, because this assay has produced multiple assay endpoints where this one serves a reporter gene function. To generalize the intended target to other relatable targets, this assay endpoint is annotated to the dna binding intended target family, where the subfamily is forkhead box protein.
# Human liver HepG2 cells are transiently transfected with multiple reporter transcription units (MRTUs) in 6-well plates using FuGene 6 reagent (Roche; 3 ml FuGene/1 mg DNA). The MRTU constructs are regulated by a cis-regulating element (promoter). […] A major difference between the CIS and TRANS system is that in CIS activities of endogenous TFs are measured, whereas the TRANS assay evaluates changes in activities of exogenous, chimeric NR-Gal4 proteins. […] At the end of 24 hour incubation, total RNA was isolated using TriZol reagent (Invitrogen). The isolated RNA is then reverse-transcribed using oligo(dT) primer and Mo-MLV reverse transcriptase (Invitrogen) with DNAse I (Ambion) treatment for 30 min. The one-tenth of the produced cDNA was amplified by PCR using Taq DNA polymerase (Invitrogen) and two reporter sequence-specific primers. The PCR products were fluorescently labeled by primer extension with 6-arboxyfluorescein (6-FAM) 5'-labeled reporter sequence-specific primer (2 min at 95 C, 20 s at 68 C and 10 min at 72 C) and these products were digested with 5U of HpaI (New England Biolabs) for 2h at 37 C. The fragments were purified using Qiaquick PCR columns (Qiagen), analyzed on an ABI 3130xL genetic analyzer (Applied Biosystems) with peak positions identified by using a set of X-rhodamine (ROX)-labeled MapMarker1000 molecular weight standards (BioVentures). The raw capillary electrophoresis data was processed using Attagraph software (Attagene).
SMILES,outcome,AC50
COC(=O)c1ccc(CNS(C)(=O)=O)cc1S(=O)(=O)NC(=O)Nc1nc(OC)cc(OC)n1,inactive,
CCCCCCC(C)OC(=O)COc1nc(F)c(Cl)c(N)c1Cl (stereo not given),inactive,
CCN(CC)C(=O)c1cccc(C)c1,inactive,
O=C(O)c1ccccc1,inactive,
C=CCOC(Cn1ccnc1)c1ccc(Cl)cc1Cl (stereo not given),inactive,
CCOC(=O)[C@H](C)Oc1ccc(Oc2nc3ccc(Cl)cc3o2)cc1,inactive,
CCOC(=O)C(C)Oc1ccc(Oc2nc3ccc(Cl)cc3o2)cc1 (stereo not given),inactive,
CC1(C)C(C=C(Cl)Cl)C1C(=O)OCc1cccc(Oc2ccccc2)c1 (stereo not given),inactive,
CCCCOC(=O)[C@@H](C)Oc1ccc(Oc2ccc(C(F)(F)F)cn2)cc1,inactive,
O=C(Nc1ccc([N+](=O)[O-])cc1Cl)c1cc(Cl)ccc1O,inactive,
N[C@@H](Cc1cc(I)c(Oc2ccc(O)c(I)c2)c(I)c1)C(=O)O,inactive,
C[C@]12C[C@H](O)[C@H]3[C@@H](CCC4=CC(=O)CC[C@@]43C)[C@@H]1CC[C@@H]2C(=O)CO,inactive,
CCCN(CCC)c1c([N+](=O)[O-])cc(C(F)(F)F)c(N)c1[N+](=O)[O-],,50 µM (active)
CCOC(=O)COc1cc(-n2ncc(C(F)(F)F)c(C)c2=O)c(F)cc1Cl,inactive,
C#CCOC(=O)[C@@H](C)Oc1ccc(Oc2ncc(Cl)cc2F)cc1,inactive,
CCCCOCCOCCOCc1cc2c(cc1CCC)OCO2,inactive,
CC(C)CCCCCCc1ccc(O)cc1,inactive,20.3 µM (active) and 17.9 µM (active)
CCN(Cc1c(F)cccc1Cl)c1c([N+](=O)[O-])cc(C(F)(F)F)cc1[N+](=O)[O-],inactive,
CCC(O)=C1C(=O)CC(C(=O)O)CC1=O (stereo not given),inactive,

SMILES,outcome,AC50
CCSC(=O)N(CC(C)C)CC(C)C,inactive,
CCNc1nc(N)nc(Cl)n1,inactive,
Oc1ccc(C(c2ccc(O)cc2)C(Cl)(Cl)Cl)cc1,inactive,
Cc1nn(C)c(Oc2ccccc2)c1C=NOCc1ccc(C(=O)OC(C)(C)C)cc1,inactive,
O=C(O)C1(C(=O)Nc2ccc(Cl)cc2Cl)CC1,inactive,
S=C(S)NCCNC(=S)S.[Mn+2].[S-]C([S-])=NCCN=C([S-])[S-].[Zn+2],inactive,
O=C(c1ccccc1)C1CCCCC1,inactive,
COC(=O)c1ccccc1C(=O)O,inactive,
CC(C)(c1ccc(O)cc1)c1ccc(O)cc1,inactive,57.7 µM (active)
S=C([S-])NCCNC(=S)[S-].[Mn+2],inactive,
CCCOC(=O)NCCCN(C)C,inactive,
N#CSCSc1nc2ccccc2s1,inactive,
CCCCC(CC)COC(=O)c1ccccc1C(=O)O (stereo not given),inactive,
CCCOC(=O)c1ccc(C(=O)OCCC)nc1,inactive,
O=C(c1ccc(O)cc1O)c1ccc(O)cc1O,inactive,
CCOC(=O)C(C)Oc1ccc(Oc2cnc3cc(Cl)ccc3n2)cc1 (stereo not given),inactive,
COC(=O)c1ccc(I)cc1S(=O)(=O)NC(=O)Nc1nc(C)nc(OC)n1,inactive,
CCC(C)OC(=O)N1CCCCC1CCO (stereo not given),inactive,
c1ccc2[nH]c(-c3cscn3)nc2c1,inactive,
